High-throughput results from PubChem.
V-ATPase pH: regulators of yeast V-ATPase proton transport; 0.37% of 350,000 active; response, % at 10 µM; S. cerevisiae, pHLuorin cytosolic pH fluorescence; in the data active = response mostly above about 7.3%, no sharp cut-off; inactive = mostly below about 5.4%; also: actives read high
Exocytosis inh: lytic granule exocytosis inhibition; TALL-104 LAMP-1 surface exposure, flow cytometry; cells stimulated with thapsigargin and PMA; inhibition, % at 10 µM; 0.66% of 360,000 active;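 active = inhibition above about 55%, limit read from the data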
MEX-5 binding: C. elegans MEX-5 TCR-2 RNA binding activity; AID 1832; MEX-5/FITC-TCR2 RNA binding, fluorescence polarization; hits give low values; Q9XUB2; 0.38% of 300,000 active; activity score (negative = inhibition of binding), % at 10 µM;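 active = inhibition past about -25% in most replicates, and total fluorescence under double the plate's negative control median, limit read from the data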;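 also: 0% = DMSO and -100% = 5 µM competing unlabeled TCR2 RNA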
JMJD2C inh: inhibitors of human GASC-1 (JMJD2C) demethylase | Q9H3R0 | GST-JMJD2C(1-420) H3K9me3 demethylation, DELFIA europium | inhibition, % at 2.35 µM | 0.069% of 330,000 active;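 active = more than half of a compound's replicate wells show inhibition beyond 50%, single wells judged on their own value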;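 also: signal counts dimethyl H3K9 product captured on neutravidin plate; 0% = median of DMSO wells and 100% = 0.3 times that DMSO median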
m5-HT2A agonist: activates the mouse 5-HT2A serotonin receptor; P35363; CHO-K1 mHTR2A beta-arrestin complementation, luminescence; percent of 30 µM serotonin response; activation, % at 7.6 µM; 0.66% of 360,000 active; AID 624169;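 active = activation above a run cutoff, the mean activation of all tested compounds plus 3 SD, cut at about 14% in these data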;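 also: 0% = plate median of compound wells and 100% = 30 µM serotonin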
VLA-4 inh: inhibition in a human VLA-4 binding assay; VLA-4 expressing cells, ligand binding flow cytometry; inhibition, % (about 7 µM as worked out from the volumes in the protocol); 0.2% of 330,000 active; in the data active = inhibition above about 50%
OPRM1 ag: activates human mu opioid receptor in HTR2A counterscreen. shares compounds with m5-HT2A agonist. U2OS OPRM1 beta-arrestin PathHunter, luminescence; DMSO 0%, DAMGO 9.3 µM 100%. activation, % at 9.3 µM. 5.3% of 2,300 active. AID 624380;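 active = mean activation above the mean of DMSO-only wells plus 3 SD, cut at about 0.5% in these data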
Target sequence (P35372 whole entry, looked up): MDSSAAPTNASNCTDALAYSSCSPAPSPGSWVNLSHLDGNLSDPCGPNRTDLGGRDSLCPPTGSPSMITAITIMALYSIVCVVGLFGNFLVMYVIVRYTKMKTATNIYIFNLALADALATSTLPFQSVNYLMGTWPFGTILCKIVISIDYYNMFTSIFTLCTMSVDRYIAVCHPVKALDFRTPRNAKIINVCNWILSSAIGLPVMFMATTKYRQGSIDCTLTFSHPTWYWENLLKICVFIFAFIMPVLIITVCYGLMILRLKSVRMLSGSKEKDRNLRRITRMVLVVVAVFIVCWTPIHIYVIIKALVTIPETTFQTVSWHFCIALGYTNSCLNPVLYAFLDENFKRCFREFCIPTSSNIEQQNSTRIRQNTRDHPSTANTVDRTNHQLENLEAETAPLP
m5-HT2A ag conf: confirmation of mouse HTR2A serotonin receptor agonists. shares compounds with m5-HT2A agonist. CHO-K1 PathHunter beta-arrestin recruitment, luminescence; DMSO 0%, 30 µM serotonin 100%. activation, % at 7.6 µM. 19% of 2,300 active. AID 624381;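 active = mean activation across triplicates above the hit threshold derived in the original primary screen, cut at about 15% in these data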
Starred values were filed as active, the others as inactive; ! = a repeat was not active. Most compounds without a hit are left out; they make up all but 2.2% or so of the library.

How did COc1ccc(N(CC(=O)NCCC2=CCCCC2)S(=O)(=O)c2ccc(C)cc2)cc1OC do in these assays?
V-ATPase pH: 1.0; Exocytosis inh: 0.1; MEX-5 binding: 1.2; JMJD2C inh: -4.8; m5-HT2A agonist: -5.0; VLA-4 inh: 6.3

Results for Cc1ccc(S(=O)(=O)N2CCC(C(=O)N3CCC3)CC2)cc1 ?
V-ATPase pH: 0.3; Exocytosis inh: -2.8; MEX-5 binding: -0.2; JMJD2C inh: -11.0; m5-HT2A agonist: 16.6*; VLA-4 inh: -4.6; OPRM1 ag: -0.8; m5-HT2A ag conf: 2.2

Results for COc1ccc(Nc2nc(-c3cccs3)nc3ccccc23)c(OC)c1 ?
V-ATPase pH: 0.0; Exocytosis inh: -0.8; MEX-5 binding: 1.7; JMJD2C inh: 4.4; m5-HT2A agonist: 3.2; VLA-4 inh: -17.7

Results for O=C(C1CCCCC1)N1CCC(c2nc3c(nnn3Cc3c(F)cccc3Cl)c(=O)[nH]2)CC1 ?
V-ATPase pH: 2.7; Exocytosis inh: -6.3; MEX-5 binding: 0.6; JMJD2C inh: 7.1; m5-HT2A agonist: 1.8; VLA-4 inh: -10.1

How did CCN1C(=O)[C@H]2[C@@H](c3ccccc3)N[C@]3(CCCN(Cc4ccccc4)C3=O)[C@H]2C1=O do in these assays?
V-ATPase pH: -1.3; Exocytosis inh: 0.3; m5-HT2A agonist: -2.9

Results for Cc1c(NC(=O)c2ccccc2NC(=O)COc2ccccc2)cccc1C(=O)O ?
V-ATPase pH: -2.0; Exocytosis inh: -0.4; MEX-5 binding: -3.6; JMJD2C inh: 4.1; m5-HT2A agonist: 17.4*; VLA-4 inh: -2.5; OPRM1 ag: -0.4; m5-HT2A ag conf: -0.1

How did CC(C)N1C(=O)CCC1C(=O)NCc1cccs1 (stereo not given) do in these assays?
V-ATPase pH: 7.2; Exocytosis inh: 3.4; MEX-5 binding: 1.2; JMJD2C inh: 43.2; m5-HT2A agonist: 23.3*; VLA-4 inh: -5.5; OPRM1 ag: -0.6; m5-HT2A ag conf: -3.5

How did C[C@H](O)CC(=O)O do in these assays?
V-ATPase pH: 9.8; Exocytosis inh: -5.5; m5-HT2A agonist: 16.0*!; VLA-4 inh: 19.5; OPRM1 ag: -0.5; m5-HT2A ag conf: -3.9

Results for O=S1(=O)CC(N2CCN(CC3CC3)CC2)CN1Cc1ccccc1 (stereo not given) ?
Exocytosis inh: -0.5; m5-HT2A agonist: -0.6

How did Nc1ccc(S(=O)(=O)Nc2ccnn2-c2ccccc2)cc1 do in these assays?
V-ATPase pH: -5.1; Exocytosis inh: -5.3; MEX-5 binding: 2.3; JMJD2C inh: -41.0; m5-HT2A agonist: 18.8*; VLA-4 inh: -374.9; OPRM1 ag: -0.6; m5-HT2A ag conf: -3.8

How did CN(C)c1cccc2c1c(NC(=O)c1ccc(F)cc1)nn2C do in these assays?
V-ATPase pH: -2.8; Exocytosis inh: -3.7; MEX-5 binding: 1.3; JMJD2C inh: 2.7; m5-HT2A agonist: -0.3; VLA-4 inh: -1.7

What do the screens show for `CCc1nc2c3cnn(-c4cc(Cl)ccc4C)c3ncn2n1`?
V-ATPase pH: 1.6; Exocytosis inh: 0.4; MEX-5 binding: -1.6; JMJD2C inh: 17.5; m5-HT2A agonist: 16.4*; VLA-4 inh: 2.0; OPRM1 ag: -0.6; m5-HT2A ag conf: -2.7

Results for CCCCCNC(=O)C1CC(=O)OC12CCCCC2 (stereo not given) ?
V-ATPase pH: -0.6; Exocytosis inh: -1.6; MEX-5 binding: -0.2; JMJD2C inh: 9.3; m5-HT2A agonist: 2.9; VLA-4 inh: -0.1

What do the screens show for `Cn1ccnc1C(O)(c1ccccc1)c1nccn1C`?
V-ATPase pH: 2.8; Exocytosis inh: -3.4; MEX-5 binding: -2.2; JMJD2C inh: 2.9; m5-HT2A agonist: 1.1; VLA-4 inh: 7.9

How did COc1ncc(-c2ccc3c(c2)S(=O)(=O)c2cccc(C(=O)O)c2C3=O)cn1 do in these assays?
V-ATPase pH: 1.1; Exocytosis inh: -1.7; m5-HT2A agonist: 17.9*; VLA-4 inh: 4.3; OPRM1 ag: -0.6; m5-HT2A ag conf: -2.7

How did CCN(CCCNC(=O)C1CCCN(S(=O)(=O)c2cnc[nH]2)C1)c1ccccc1 (stereo not given) do in these assays?
V-ATPase pH: -0.6; Exocytosis inh: -1.2; MEX-5 binding: -3.5; JMJD2C inh: -10.2; m5-HT2A agonist: 17.6*; VLA-4 inh: 2.8; OPRM1 ag: -0.5; m5-HT2A ag conf: -2.0

Results for Cc1ccc(Cc2c(-c3ccco3)nc3ccc(C)cn23)cc1 ?
Exocytosis inh: 26.2; m5-HT2A agonist: 0.4

How did O=C(NN=C1CCCCCCC1)c1ccc2ccccc2n1 do in these assays?
V-ATPase pH: -2.1; Exocytosis inh: -0.6; MEX-5 binding: -1.8; JMJD2C inh: 7.2; m5-HT2A agonist: 0.9; VLA-4 inh: 12.1

Results for Fc1ccc(CCNC(=S)Nc2ccc(F)cc2)cc1 ?
V-ATPase pH: -2.5; Exocytosis inh: -5.1; MEX-5 binding: 1.8; JMJD2C inh: 4.9; m5-HT2A agonist: -4.3; VLA-4 inh: 3.1

How did CCOC(=O)/C=C(\C)N1N=C(c2ccccc2)CC1c1ccccc1 (stereo not given) do in these assays?
V-ATPase pH: 2.1; Exocytosis inh: -5.2; MEX-5 binding: 4.1; JMJD2C inh: 2.2; m5-HT2A agonist: 20.1*; VLA-4 inh: -40.2; OPRM1 ag: -0.6; m5-HT2A ag conf: -2.5

What do the screens show for `COc1ccc(OC)c(S(=O)(=O)N(C)CC(=O)N2CCCCC2)c1`?
V-ATPase pH: 0.1; Exocytosis inh: -2.1; MEX-5 binding: 1.3; JMJD2C inh: -4.3; m5-HT2A agonist: 15.7*; VLA-4 inh: 1.7; OPRM1 ag: -0.6; m5-HT2A ag conf: -2.0

Results for CC(=O)Nc1ccc(NC(=O)c2nc(S(=O)(=O)Cc3cccc(C)c3)ncc2Cl)cc1 ?
V-ATPase pH: 1.8; Exocytosis inh: -5.1; MEX-5 binding: -0.2; JMJD2C inh: 2.5; m5-HT2A agonist: -1.6; VLA-4 inh: 21.7

How did O=C(NC1CC1)c1ccc(NS(=O)(=O)c2ccccc2)cc1 do in these assays?
V-ATPase pH: -0.6; Exocytosis inh: -2.2; MEX-5 binding: -1.8; JMJD2C inh: -21.4; m5-HT2A agonist: -6.3; VLA-4 inh: -2.6
